Screening data as filed in PubChem.
TPT1 inh – blocks Candida albicans tRNA 2'-phosphotransferase; recombinant caTPT1, FP RNA substrate dephosphorylation; inhibition, % at 5 µM; hit rate 0.81% among 300,000; AID 1962;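 active means inhibition above the mean of all tested compounds plus 3 SD, set per screening campaign, cut at about 24% in these data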;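 further: plate controls were DMSO alone for no effect and ferristatin control at 100 nM for full effect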
CRFR2-BP ag – agonists of human CRF-binding protein/CRF-R2 receptor complex; HEK293 CRF-R2/CRF-BP, calcium dye fluorescence (FLIPR); percent of saturating CRF peptide response; activation, % at 13.2 µM; hit rate 0.46% among 350,000; AID 588473;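 active means activation of at least 50%, plus an integration ratio under a set limit after plate pattern correction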;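 further: plate controls were neutral control wells without compound for no effect and CRF at EC100 for full effect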
CRFBP-R2 block – antagonists of CRF-binding protein/CRF-R2 receptor complex | inhibition, % at 11.8 µM | HEK293 CRF-R2/CRF-BP, CRF-induced calcium fluorescence | hit rate 0.59% among 350,000;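 active means inhibition of the ligand-induced calcium signal above about 50% at the single tested concentration, limit read from the data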
IDE cell activ – IDE (human) activation, cell-based | hit rate 0.073% among 340,000 | activation, % at 5.96 µM | HEK cells, FAbeta-B cleavage, fluorescence polarization; 0% vehicle, 100% cell-free pure enzyme wells | P14735;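 active means activation above the mean of all tested compounds plus 3 SD, set per screening campaign, cut at about 17% in these data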
Target sequence (P14735 whole entry, looked up): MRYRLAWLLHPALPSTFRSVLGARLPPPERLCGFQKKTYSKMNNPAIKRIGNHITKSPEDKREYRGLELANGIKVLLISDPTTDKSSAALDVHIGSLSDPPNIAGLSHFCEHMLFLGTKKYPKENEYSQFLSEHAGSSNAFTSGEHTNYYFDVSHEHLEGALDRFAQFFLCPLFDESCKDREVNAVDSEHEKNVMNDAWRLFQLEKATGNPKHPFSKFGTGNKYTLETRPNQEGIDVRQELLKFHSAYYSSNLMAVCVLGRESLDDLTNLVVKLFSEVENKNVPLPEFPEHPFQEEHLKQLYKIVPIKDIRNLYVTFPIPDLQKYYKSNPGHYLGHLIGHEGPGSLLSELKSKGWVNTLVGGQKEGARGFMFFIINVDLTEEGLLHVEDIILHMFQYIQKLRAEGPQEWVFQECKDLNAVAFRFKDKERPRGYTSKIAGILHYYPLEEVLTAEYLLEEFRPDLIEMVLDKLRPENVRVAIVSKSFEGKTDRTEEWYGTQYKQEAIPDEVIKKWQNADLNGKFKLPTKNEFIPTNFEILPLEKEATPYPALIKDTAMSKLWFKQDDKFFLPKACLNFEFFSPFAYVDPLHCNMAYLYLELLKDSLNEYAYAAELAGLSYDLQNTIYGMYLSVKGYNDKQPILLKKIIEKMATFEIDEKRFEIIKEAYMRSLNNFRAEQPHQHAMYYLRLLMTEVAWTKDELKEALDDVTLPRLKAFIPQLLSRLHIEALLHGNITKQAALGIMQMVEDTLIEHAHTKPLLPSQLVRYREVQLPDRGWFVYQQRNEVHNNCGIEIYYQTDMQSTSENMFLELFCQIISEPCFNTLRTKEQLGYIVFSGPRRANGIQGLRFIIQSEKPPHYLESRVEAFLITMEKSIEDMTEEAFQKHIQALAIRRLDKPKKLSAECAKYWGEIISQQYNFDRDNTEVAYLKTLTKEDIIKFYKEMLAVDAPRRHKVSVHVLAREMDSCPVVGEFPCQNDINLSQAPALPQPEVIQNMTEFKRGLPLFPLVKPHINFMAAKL
Myeloid diff MLP – promotes myeloid progenitor differentiation. hit rate 1% among 360,000. ER-HoxA9 myeloid progenitors, lysozyme-GFP differentiation, flow cytometry. calls only at 10 µM;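 active means normalized GFP-positive differentiation at or above the plate's own cutoff, the solvent-only control mean plus 3 SD; inconclusive means no clear call, values can overlap the other calls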;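 further: cells exposed to compound for four days before flow analysis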
IDE cell inh – inhibits human insulin-degrading enzyme in HEK cells; FAbetaB cleavage, fluorescence polarization; inhibition, % at 5.59 µM; AID 434962; hit rate 0.41% among 320,000;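 active means percent inhibition above the average of all tested compounds plus 3 SD, set per screening campaign, cut at about 16% in these data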;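 further: IDE supplied by intact live HEK cells; FP after avidin binding of uncleaved biotin substrate so inhibition keeps polarization high; 0% = DMSO wells and 100% = 60 µM reference IDE inhibitor Ii1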
IDE inh confirm – cellular human IDE inhibition, confirmation; HEK cells, FAbetaB cleavage, fluorescence polarization; AID 435028; inhibition, % at 5.59 µM; shares compounds with IDE cell inh; hit rate 51% among 1,200;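 active means mean inhibition across triplicate wells above the cutoff set by the earlier primary insulin-degrading enzyme screen, cut at about 16% in these data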;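 further: 0% = DMSO wells and 100% = 60 µM reference IDE inhibitor Ii1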
HEK cytotox – kills HEK cells in IDE inhibitor counter-screen. hit rate 28% among 1,200. shares compounds with IDE cell inh. HEK293 cytotoxicity, ATP luminescence. inhibition, % at 5.59 µM; in the data active means inhibition above about 22%;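 further: 0% = vehicle wells and 100% = reference cytotoxic drug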
FP fluor counter – fluorescence interference counter-screen for IDE inhibitors; shares compounds with IDE cell inh; 30 tested, under 10 active; FP counterscreen for fluorescent artifacts, IDE probe project; IC50, µM; call rule not given here
* marks the source's active call; other numbers are inactive results; i = inactive; ? = inconclusive; / = no result given. This is a sample that favours compounds with a hit; in the whole collection about 2.6% have one here.

SMILES	TPT1 inh	CRFR2-BP ag	CRFBP-R2 block	IDE cell activ	Myeloid diff MLP	IDE cell inh	IDE inh confirm	HEK cytotox	others
COc1cc(OC)c(NC(=O)c2sc3ncn(CC(=O)N4CCOCC4)c(=O)c3c2C)cc1Cl	2	0	-14	4	i	0	/	/
Nn1c(COc2ccccc2F)nnc1SCC(=O)NC1CCS(=O)(=O)C1 (stereo not given)	-1	0	4	-2	i	1	/	/
COC1=C/C(=C/c2c(N)n3nc(CC(=O)N4CCCC4)sc3nc2=O)C=CC1=O	13	18	-34	-45	i	24*	126*	15
Cc1cc(OCC(=O)OCC(=O)NCc2ccco2)ccc1Cl	-2	0	4	4	i	3	/	/
O=c1c(O)c(-c2cccs2)oc2ccc(Cl)cc12	-5	267*	-254	24*	i	70*	26*	9
O=[N+]([O-])c1cc(C(F)(F)F)ccc1N1CCN(S(=O)(=O)c2ccc3c(c2)CCCC3)CC1	-1	-1	-7	3	i	-4	/	/
CN(C(=O)c1ccc(NC(=O)Cc2ccc(NC(=O)C3CCN(C(=O)C4CCCCC4)CC3)cc2)cc1)C1CCCC1	/	1	6	4	i	/	/	/
O=C(NCC(=O)N1CCCC1)NN=Cc1ccccc1O	/	/	/	/	i	/	/	/
COc1ccc2nc(NC(=O)CN(c3ccc(C)cc3)S(=O)(=O)c3c(C)nn(C)c3C)sc2c1	1	0	-16	-1	i	16*	5	15
COc1cc(/C=N\NC(=O)c2ccc(-c3ccccc3)cc2)cc(OC)c1O	-2	-1	16	-12	i	19*	12	11
O=C(NNC(=O)c1ccc(Cl)cc1Cl)c1csc(-c2cccnc2)n1	-3	-1	-5	0	i	21*	9	11
Cn1nc([N+](=O)[O-])nc1Oc1ccccc1	1	0	23	10	i	3	/	/
O=C(Nc1cccc(C(F)(F)F)c1)c1csc(Cc2cccc(C(F)(F)F)c2)n1	/	/	/	/	/	/	/	/	FP fluor counter=>55
CC1CCCCN1C(=O)COC(=O)c1ccc(=O)n(Cc2ccccc2)n1 (stereo not given)	1	1	-9	4	i	-4	/	/
O=C(NCCc1ccc(Cl)cc1)c1cc(-c2ccccn2)nc2ccccc12	-1	1	-2	4	i	-3	/	/
COc1ccc(NC(=O)CC(C)C)c([N+](=O)[O-])c1	-3	0	-12	-1	i	8	/	/
COc1ccccc1NC(=O)CN(c1ccccc1)S(=O)(=O)c1ccccc1	1	-2	21	6	i	2	/	/
Cc1ccn2cc(-c3ccc(NC(=O)c4ccco4)cc3)nc2c1	1	-1	4	-1	i	18*	5	21
COc1cccc(/C=N/Nc2ncnc3c2[nH]c2ccc(C)cc23)c1OC	3	-3	-6	-45	i	63*	59*	14
Oc1ccc(Cl)cc1N=Cc1sc2ccccc2c1Cl	11	3	-22	-2	i	8	/	/
CCCCc1cc(=O)oc2cc(OCC(=O)N3CCC(C(N)=O)CC3)ccc12	-3	0	6	-3	i	18*	8	9
COc1cc(/C=N/Nc2nc3ccccc3[nH]2)cc(OC)c1O	-4	0	23	-1	i	18*	1	24*
CCCCn1c(SCC(=O)N2CCC(C)CC2)nc2ccsc2c1=O	-5	-2	1	-3	i	2	/	/
Cc1ccc(NC(=O)CSc2nnc(-c3cccc(Cl)c3)n2Cc2ccco2)c(C)c1	/	/	/	/	/	/	/	/	FP fluor counter=>55
O=C(NCCc1ccccc1)c1ccc([N+](=O)[O-])cc1	-1	-5	27	-2	i	1	/	/
SMILES	TPT1 inh	CRFR2-BP ag	CRFBP-R2 block	IDE cell activ	Myeloid diff MLP	IDE cell inh	IDE inh confirm	HEK cytotox	others
O=c1[nH]c2ccccc2c(O)c1O	-1	0	97*	-47	i	62*	65*	18
O=c1[nH]c(/C=C/c2ccc(Br)cc2)nc2ccccc12	-2	2	-14	3	i	-1	/	/
NNC(=O)/C(=C\c1ccc(Br)cc1)NC(=O)c1cccs1	-1	-1	13	8	i	17*	7	8
COC(=O)c1cccc(-n2sc3ccccc3c2=O)c1	/	6	1	-23	i	68*	37*	45*
CCOC(=O)c1c(C)[nH]c(C(=O)COC(=O)CNC(=O)c2ccccc2Cl)c1C	-1	0	11	2	i	17*	1	13
CC(OC(=O)C1CCN(c2ccc(C(F)(F)F)cn2)CC1)C(=O)Nc1ccc(S(N)(=O)=O)cc1 (stereo not given)	-3	-2	-6	-16	i	18*	6	5
COc1ccc(CC2SC(=Nc3ccc(F)cc3)NC2=O)cc1 (stereo not given)	-1	1	-7	-5	i	-5	/	/
O=C(CSc1nnc(-c2cccc(Cl)c2)n1Cc1ccco1)Nc1ccccc1C(F)(F)F	/	/	/	/	/	/	/	/	FP fluor counter=>55
CC(=O)c1sc2nc(-c3cccs3)ccc2c1N	13	7	13	-4	i	6	/	/
CCCC[n+]1c2ccccc2cc2ccccc21	-2	1	-22	-10	i	16*	6	40*
Cc1c(C)c2ccc(OCC(=O)N3CCC[C@@H]3C(=O)O)c(C)c2oc1=O	2	1	-7	5	i	17*	2	15
Cc1ccc(S(=O)(=O)N2CCCCC2)cc1NC(=O)c1ccncc1	/	0	-8	4	i	/	/	/
Clc1ccc2[nH]c3c(NCCCN4CCOCC4)ncnc3c2c1	0	0	2	-9	i	42*	17*	21
COc1ccc(C(=O)N2CCC3(CC2)NCCc2[nH]cnc23)cc1	3	0	-4	7	i	2	/	/
O=C(Nc1ccc(-c2cn3ccsc3n2)cc1)c1ccc(F)c(S(=O)(=O)N2CCOCC2)c1	4	0	-5	-10	i	21*	6	58*
CCNc1nnc(CSc2nc3ccccc3s2)s1	0	-1	-39	-7	i	17*	9	8
COc1ccc(Cl)cc1C(=O)NCC(=O)OCc1ccccc1	4	2	17	-12	i	20*	10	9
